A short description of test [1]: qHTS profiling of the MIPE4 collection as inhibitors of Plasmodium falciparum (DD2) proliferation (Rep 2) (AID 743346; call rule not given here). Conditions: P. falciparum Dd2 in erythrocytes, SYBR Green DNA, 72 h; at 28.5 µM unless noted. The essentials: (§1)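 Erythrocytes infected with P. falciparum (0.3% parasitemia, 2.5% hematocrit) incubated with compounds 72 h at 37 C, 5% CO2. Lysis with saponin/Triton buffer containing SYBR Green I, overnight at room temperature in the dark; DNA fluorescence (485/535 nm) normalised to 0.29 uM artemisinin and DMSO.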

Test [2] in a line: qHTS profiling of the MIPE4 collection as inhibitors of Plasmodium falciparum (HB3) proliferation (AID 743347; call rule not given here;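 also: plate controls were DMSO vehicle wells for no effect and artemisinin wells for full effect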). Conditions: P. falciparum HB3 in erythrocytes, SYBR Green DNA, 72 h; at 28.5 µM unless noted. The essentials: as §1
The nature of test [3]: High-throughput drug toxicity screening in the BPDCN cell line Cal-1 (AID 1224825; call rule not given here). Conditions: Cal-1 BPDCN cell viability, qHTS; at 45.8 µM (top of the series) unless noted. The gist of the method: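 Cal-1 cells, 500 per well in phenol-red-free RPMI with 10% FBS, exposed to compounds for 48 hours at 37C, 5% CO2. Viability read by CellTiter-Glo luminescence; percent activity normalized to DMSO (100%) and 9.2 uM bortezomib final (0%).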

The nature of test [4]: qHTS assay for measurement of the activity of small molecule inhibitors on Zika virus induced Caspase-3 activity in human iPSC derived neural progenitor cells (hNPCs) (AID 1224857). Also: nearly all actives have a fitted effect of over 65% in size. Also: potency is read from the fitted curve at half-maximal effect. The gist of the method:
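Human iPSC-derived neural progenitor cells pretreated 1 hr with compounds, then infected with Zika virus (2 FFU/cell) for 6 hours at 37 C. Caspase-3/7 measured by Caspase-Glo luminescence; % inhibition calculated from induction scaled to uninfected (0%) and infected (100%) wells.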

The nature of test [5]: qHTS assay for measurement of the activity of small molecule inhibitors on Zika virus induced Caspase-3 activity in human astrocytoma cells (AID 1224859). Also: potency is read from the fitted curve at half-maximal effect. The gist of the method:
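SNB-19 astrocytoma cells, 250/well, pretreated 1 h with compounds, then Zika virus at 2 FFU/cell for 6 h at 37 C; Caspase-Glo 3/7 luminescence after 30 min; percent inhibition normalised to uninfected and infected controls.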

Test [6] is described as follows: qHTS Screen of the MIPE 4.0 Collection Against Ewings Sarcoma (RDES) (AID 1259252). Also: nearly all actives have a fitted effect of over 35% in size. Also: potency is read from the fitted curve at half-maximal effect. The gist of the method: (§2)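 Viability screen: 48 h incubation at 37C, 95% humidity, 5% CO2 with serially titrated compound, followed by CellTiter-Glo readout.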
Test [7] can be described thus: qHTS Screen of the MIPE 4.0 Collection Against Ewings Sarcoma (EW8) (AID 1259255). Also: nearly all actives have a fitted effect of over 35% in size. Also: potency is read from the fitted curve at half-maximal effect.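 As to viability: 100% = DMSO-treated cells and 0% = medium-only wells without cells.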 The essentials: as §2
Test [8] can be described thus: qHTS Screen of the MIPE 4.0 Collection Against Ewings Sarcoma (TC32) (AID 1259256). Also: nearly all actives have a fitted effect of over 45% in size. Also: potency is read from the fitted curve at half-maximal effect. The gist of the method: as §2
The nature of test [9]: qHTS Screen of the MIPE 4.0 Collection Against Ewings Sarcoma (TC71) (AID 1259253). Also: nearly all actives have a fitted effect of over 40% in size. Also: potency is read from the fitted curve at half-maximal effect. The essentials:
as §2

Inconclusive results are not listed. Active and inactive are the calls of the source. Unless noted, calls follow the shape of the dose curve; as a rule, active = well fitted inhibition curve with a large enough effect; inconclusive = small, poorly fitted or top-dose-only effect; inactive = no such curve, though single readings can be large or run the other way. Starred links: 1 amine or outer side, 2 acyl side, 3 side chain; linkers in the order of their positions; H or OH if unused. Positions of bridges follow the written chain, without caps; N, C: chain ends. Non-standard residues stand in square brackets, D forms with d. Residues, ends and D or L forms follow the SMILES beside them. Chains are numbered I, II in the order given. Actinocin(9to1) = Cc1c2oc3c(C)ccc(C(=O)[*:1])c3nc-2c(C(=O)[*:2])c(N)c1=O; NMeV = CN[CH](C(=O)O)C(C)C; Sar = CNCC(=O)O

In the case of `Cc1nc(NC(=O)N2CCC[C@@H]2C(N)=O)sc1-c1ccnc(C(C)(C)C(F)(F)F)c1`, the parasite growth, % of control (lower = inhibition) in [1] amounted to 24%. In addition, the growth, % of control in [2] was 5.19%. In test [3], this compound yielded a viability (% of control) of 65.8%. The Potency result in test [4] and in test [5] was “inactive” in each case. Moreover, the Potency in test [6] is 1480 nM (active); in test [7], 23500 nM (active); in test [8] it was 6620 nM (active).

Take `COc1cccc2c1C(=O)c1c(O)c3c(c(O)c1C2=O)C[C@@](O)(C(=O)CO)C[C@H]3O[C@H]1C[C@H](N)[C@H](O)[C@H](C)O1`: the parasite growth, % of control (lower = inhibition) in test [1] amounted to 5.25%. For the same compound, the growth, % of control in [2] came out at 1.64%. In test [3], this compound yielded a viability (% of control) of 4.57%. The Potency entry in test [4], in test [5] and in test [8] was “inactive” in each case. Moreover, the Potency was 187 nM (active) in test [6], 74.3 nM (active) in test [9] and 26.4 nM (active) in [7].

In the case of `O=C(CCCCCCC(=O)Nc1cccnc1)NO`, in test [1], the parasite growth, % of control (lower = inhibition) was found to be 7.99%. Besides, the growth, % of control in test [2] came out at 4.47%. Further, the viability (% of control) in test [3] came out at 10.1%. For the same compound, the Potency entry in [4] and in [5] was “inactive” in each case. Also, the Potency in test [6] is 2960 nM (active); in [9], 5260 nM (active); in test [7], 2640 nM (active); in test [8], 5260 nM (active).

Take `Cc1c2oc3c(C)ccc(C(=O)NC4C(=O)NC(C(C)C)C(=O)N5CCCC5C(=O)N(C)CC(=O)N(C)C(C(C)C)C(=O)OC4C)c3nc-2c(C(=O)NC2C(=O)NC(C(C)C)C(=O)N3CCCC3C(=O)N(C)CC(=O)N(C)C(C(C)C)C(=O)OC2C)c(N)c1=O` (stereo not drawn) (I: TVP[Sar][NMeV] / II: TVP[Sar][NMeV]; ester I:1-I:C, II:1-II:C; linker I:N-II:N via Actinocin(9to1); configuration not given here): the parasite growth, % of control (lower = inhibition) in test [1] turned out to be 15.2%. In [2], this compound gave a growth, % of control of 2.3%. The Potency entry in [4], in test [5], in test [9], in test [7] and in test [8] was “inactive” each time.

Consider `CC(=O)NCC(=O)N1[C@H]2CC[C@H]1c1cc(Nc3ncc(C(F)(F)F)c(NC4CCC4)n3)ccc12`, for which the parasite growth, % of control (lower = inhibition) in test [1] came to 12.7%. The compound also showed a growth, % of control in [2] of 6.85%. In addition, in test [3], the viability (% of control) is 2.93%. The Potency entry in [4] and in test [5] was “inactive” each time. Also, the Potency in test [6] is 5260 nM (active); in test [9], 935 nM (active); in test [7] it was 83.3 nM (active); in test [8], 209 nM (active).

Regarding `CC(=O)O[C@]1(C(C)=O)CC[C@H]2[C@@H]3C=C(C)C4=CC(=O)CC[C@]4(C)[C@@H]3CC[C@@]21C`, the parasite growth, % of control (lower = inhibition) in test [1] amounted to 18.8%. Besides, the growth, % of control in test [2] worked out at 10.6%. In test [3], this compound returned a viability (% of control) of 3.38%. Further, the Potency entry in test [4] and in test [5] was “inactive” throughout. In addition, the Potency was 3320 nM (active) in test [6], 4180 nM (active) in [9] and 7430 nM (active) in [7].

As to `Cn1cc(CNCC2CCN(c3ncc(C(=O)NO)cn3)CC2)c2ccccc21`, in test [1], the parasite growth, % of control (lower = inhibition) came to 8.03%. The growth, % of control in test [2] was 7.88%. Also, the Potency result in test [4] and in test [5] was “inactive” throughout. In addition, the Potency in test [6] is 33.2 nM (active); in test [9], 33.2 nM (active); in test [7], 33.2 nM (active); in [8], 20.9 nM (active).

For the compound `Cc1[nH]c(C=C2C(=O)Nc3ccccc32)c(C)c1CCC(=O)O`, in test [1], the parasite growth, % of control (lower = inhibition) amounted to 138%. The compound also gave a growth, % of control in test [2] of 27.3%. This compound also displayed a viability (% of control) in [3] of 5.24%. Besides, the Potency is 16600 nM (active) in test [4]; 11800 nM (active) in [5]; 209 nM (active) in test [6]; 296 nM (active) in [9]; 235 nM (active) in [7].

Turning to `COc1ccc(S(=O)(=O)Nc2cccnc2Nc2ccc(O)cc2)cc1`, the parasite growth, % of control (lower = inhibition) in test [1] worked out at 85.5%. For the same compound, in test [2], the growth, % of control amounted to 51.4%. In addition, the viability (% of control) in test [3] stood at 8.72%. The Potency result in test [4], in test [5] and in test [8] was “inactive” throughout. Besides, the Potency is 83.3 nM (active) in test [6], 148 nM (active) in test [9] and 93.5 nM (active) in test [7].

Take `CS[C@H]1SC[C@@H]2C(=O)N(C)[C@H](C(C)C)C(=O)OC[C@H](NC(=O)c3cnc4ccccc4n3)C(=O)N[C@H](C)C(=O)N(C)[C@@H]1C(=O)N(C)[C@H](C(C)C)C(=O)OC[C@H](NC(=O)c1cnc3ccccc3n1)C(=O)N[C@H](C)C(=O)N2C`: in test [1], the parasite growth, % of control (lower = inhibition) is 7.64%. For the same compound, the growth, % of control in test [2] worked out at 10.7%. Also, the Potency entry in test [4] and in [5] was “inactive” throughout. Besides, the Potency is 1.9 nM (active) in test [6], 2.6 nM (active) in test [9], 1.9 nM (active) in test [7] and 1.9 nM (active) in [8].

For `CN1C(C(=O)Nc2ccccn2)=C(O)c2sc(Cl)cc2S1(=O)=O`, in [1], the parasite growth, % of control (lower = inhibition) stood at 50.9%. Moreover, in test [2], the growth, % of control came out at 69.3%. Besides, the viability (% of control) in [3] worked out at 71.2%. The Potency result in [4] and in test [5] was “inactive” each time. Besides, the Potency is 3320 nM (active) in test [6], 3720 nM (active) in test [9], 20900 nM (active) in [7] and 5260 nM (active) in test [8].

Consider `CCCCC(=O)O[C@]1(C(=O)CO)[C@@H](C)C[C@H]2[C@@H]3CCC4=CC(=O)C=C[C@]4(C)[C@@]3(F)[C@@H](O)C[C@@]21C`, for which the parasite growth, % of control (lower = inhibition) in [1] was 54.9%. The same compound displayed a growth, % of control in test [2] of 22.8%. Besides, the Potency entry in test [4], in test [5], in [6], in [9], in test [7] and in test [8] was “inactive” in each case.

Consider `CC(C)OC(=O)[C@H](C)N[P@](=O)(OC[C@H]1O[C@@H](n2ccc(=O)[nH]c2=O)[C@](C)(F)[C@H]1O)Oc1ccccc1`, for which the Potency result in test [4], in [5], in test [6], in test [9], in test [7] and in test [8] was “inactive” each time.

In the case of `c1ccc2c(Oc3nc(Nc4ccc(N5CCOCC5)cc4)c4ncn(C5CCCCC5)c4n3)cccc2c1`, in test [1], the parasite growth, % of control (lower = inhibition) came out at 33.7%. Also, the growth, % of control in [2] is 9.45%. For the same compound, the viability (% of control) in test [3] amounted to 100%. Also, the Potency entry in test [4], in [5], in test [9], in test [7] and in test [8] was “inactive” each time.

For `Oc1ccc(-c2ccc(-c3cc(Nc4cccc(CNC5CC5)c4)n[nH]3)cc2)c(O)c1`, the parasite growth, % of control (lower = inhibition) in [1] came out at 20%. Further, in [2], the growth, % of control turned out to be 3.25%. This compound showed a viability (% of control) in test [3] of 3.58%. Besides, the Potency entry in test [4] and in [5] was “inactive” in each case. Further, the Potency is 1480 nM (active) in test [6], 1870 nM (active) in test [9], 1870 nM (active) in [7] and 5900 nM (active) in test [8].

Consider `CCOC(=O)C1=C(C)NC(=S)NC1c1cccc(O)c1` (stereo not drawn), for which, in test [1], the parasite growth, % of control (lower = inhibition) worked out at 85.5%. The same compound yielded a growth, % of control in test [2] of 39%. The compound further came in with a viability (% of control) in test [3] of 19.3%. In addition, the Potency result in [4], in test [5] and in [8] was “inactive” throughout. Further, the Potency was 264 nM (active) in test [6], 105 nM (active) in [9] and 93.5 nM (active) in test [7].

`CC(N[C@H]1CCCC[C@H]1NC(=O)c1ccc(Cl)cc1)c1cccc2ccccc12` (stereo partly drawn): in test [3], the viability (% of control) was found to be 20.6%. Moreover, the Potency entry in [4], in [5], in [6], in test [9] and in [7] was “inactive” throughout.

Values taken from PubChem BioAssay (NCATS).
